Data: PubChem BioAssay (EPA / NIEHS)
Inconclusive results are not listed. Calls of active or inactive are those of the source. How the source made its calls, unless noted: active means hit-call score of the fitted dose curve at least 0.9, where 1 is the maximum; inactive means score below 0.9.

Key:
[1] = read-out: Pyruvate Dehydrogenase Kinase 4 (PDK4), PDK4 (gene 5166); assay: LTEA_HepaRG_PDK4: Life Technologies and Expression Analysis (LTEA) Assay for Pyruvate Dehydrogenase Kinase 4 (PDK4) using HepaRG (AID 2283525); conditions: mRNA level, 48 h; actives raise or lower the signal
How it was run: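 HepaRG (human liver line), 48 h chemical exposure, 8-pt half-log CRC top 100 uM, 0.5% DMSO vehicle, duplicates. Readout: TaqMan qRT-PCR of PDK4 mRNA, housekeeping-normalized; gain/loss fit relative to DMSO baseline.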

[2] = read-out: Nuclear factor erythroid 2-related factor 2 (Homo sapiens) (UniProt Q16236); assay: LTEA_HepaRG_NFE2L2: Life Technologies and Expression Analysis (LTEA) Assay for Nuclear factor erythroid 2-related factor 2 (NFE2L2) Transcription Factor using HepaRG (AID 2283527); conditions: mRNA level, 48 h; actives raise or lower the signal
How it was run: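 HepaRG, 48 h dosing, 8-pt half-log series from 100 uM in 0.5% DMSO, duplicates. Read-out: NFE2L2 mRNA by qRT-PCR (ACTB/GAPDH/POLR2A normalization). Bidirectional curve fit vs DMSO baseline.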

[3] = read-out: succinate dehydrogenase complex iron sulfur subunit B (SDHB), SDHB (gene 6390); assay: LTEA_HepaRG_SDHB: Life Technologies and Expression Analysis (LTEA) Assay for succinate dehydrogenase complex iron sulfur subunit B (SDHB) using HepaRG (AID 2283528); conditions: mRNA level, 48 h; actives raise or lower the signal
How it was run: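 Readout is SDHB transcript level by qRT-PCR, normalised to three housekeeping genes and fitted bidirectionally against 0.5% DMSO vehicle. Human HepaRG cells were treated for 48 h at up to 100 uM.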

[4] = read-out: Signal transducer and activator of transcription 3 (Homo sapiens) (UniProt P40763); assay: LTEA_HepaRG_STAT3: Life Technologies and Expression Analysis (LTEA) Assay for Signal transducer and activator of transcription (STAT3) using HepaRG (AID 2283529); conditions: mRNA level, 48 h; actives raise or lower the signal
How it was run: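 HepaRG, 48 h exposure, 8-pt half-log series (top 100 uM), 0.5% DMSO vehicle, duplicates. Readout: STAT3 transcript by Fluidigm qRT-PCR, housekeeping-normalized; bidirectional fit vs DMSO baseline.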

[5] = read-out: solute carrier (SLCO1B1), SLCO1B1 (gene 10599); assay: LTEA_HepaRG_SLCO1B1: Life Technologies and Expression Analysis (LTEA) Assay for solute carrier (SLCO1B1) using HepaRG (AID 2283530); conditions: mRNA level, 48 h; actives raise or lower the signal
How it was run: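 Human HepaRG cultures treated for 48 h with an eight-concentration half-log series topping at 100 uM; SLCO1B1 measured by qRT-PCR and fitted bidirectionally relative to DMSO.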

[6] = read-out: Transforming Growth Factor (TGFA), TGFA (gene 7039); assay: LTEA_HepaRG_TGFA: Life Technologies and Expression Analysis (LTEA) Assay for Transforming Growth Factor (TGFA) using HepaRG (AID 2283532); conditions: mRNA level, 48 h; actives raise or lower the signal
How it was run: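 qRT-PCR read-out of TGFA transcript, normalized to three housekeeping genes, fitted bidirectionally against 0.5% DMSO baseline. Human HepaRG cultures received chemicals for 48 h at eight half-log concentrations, top 100 uM.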

[7] = read-out: Transforming Growth Factor (TGFB1), TGFB1 (gene 7040); assay: LTEA_HepaRG_TGFB1: Life Technologies and Expression Analysis (LTEA) Assay for Transforming Growth Factor (TGFB1) Transporter using HepaRG (AID 2283533); conditions: mRNA level, 48 h; actives raise or lower the signal
How it was run: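 Eight-point concentration-response (max 100 uM, half-log) in HepaRG under serum-free induction conditions, 48 h. TGFB1 mRNA by qRT-PCR, housekeeping-normalized.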

[8] = read-out: Tumor necrosis factor receptor 1 (TNFRSF1A), TNFRSF1A (gene 7132); assay: LTEA_HepaRG_TNFRSF1A: Life Technologies and Expression Analysis (LTEA) Assay for Tumor necrosis factor receptor 1 (TNFRSF1A) using HepaRG (AID 2283535); conditions: mRNA level, 48 h; actives raise or lower the signal
How it was run: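 Assay uses 48 h chemical treatment of differentiated HepaRG monolayers, tested in duplicate at eight concentrations from 100 uM downward in 0.5% DMSO. mRNA is normalized to ACTB, GAPDH and POLR2A, with induction or suppression fitted relative to vehicle.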

[9] = read-out: Thyroid Hormone Responsive (THRSP), THRSP (gene 7069); assay: LTEA_HepaRG_THRSP: Life Technologies and Expression Analysis (LTEA) Assay for Thyroid Hormone Responsive (THRSP) using HepaRG (AID 2283536); conditions: mRNA level, 48 h; actives raise or lower the signal
How it was run: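 qRT-PCR read-out (Fluidigm TaqMan), housekeeping-normalized (ACTB/GAPDH/POLR2A). HepaRG, 48 h chemical exposure, 8-pt half-log series from 100 uM in 0.5% DMSO, duplicates. Bidirectional curve fit vs 0.5% DMSO baseline.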

[10] = read-out: Cellular tumor antigen p53 (Homo sapiens) (UniProt P04637); assay: LTEA_HepaRG_TP53: Life Technologies and Expression Analysis (LTEA) Assay for Tumor Protein P53 (TP53) using HepaRG (AID 2283537); conditions: mRNA level, 48 h; actives raise or lower the signal
How it was run: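 Read-out is TP53 transcript level by microfluidic qRT-PCR, normalised to three housekeeping genes and fitted bidirectionally against DMSO. Human HepaRG cells received compounds for 48 h, highest concentration 100 uM.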

[11] = read-out: UDP glucuronosyltransferase (UGT1A1), UGT1A1 (gene 54658); assay: LTEA_HepaRG_UGT1A1: Life Technologies and Expression Analysis (LTEA) Assay for UDP glucuronosyltransferase (UGT1A1) using HepaRG (AID 2283538); conditions: mRNA level, 48 h; actives raise or lower the signal
How it was run: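 Cells are plated, cultured 48 h, switched to serum-free induction medium, then dosed 48 h at eight concentrations (max 100 uM, 0.5% DMSO). RNA is isolated and UGT1A1 expression measured by qRT-PCR; changes versus DMSO are fitted in both directions.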

[12] = read-out: UDP glucuronosyltransferase (UGT1A6), UGT1A6 (gene 54578); assay: LTEA_HepaRG_UGT1A6: Life Technologies and Expression Analysis (LTEA) Assay for UDP glucuronosyltransferase (UGT1A6) using HepaRG (AID 2283539); conditions: mRNA level, 48 h; actives raise or lower the signal
How it was run: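 Measures mRNA change in HepaRG hepatic cells exposed 48 h to chemicals (eight-point, maximum 100 uM, 0.5% DMSO vehicle) in serum-free induction medium. Expression normalized to endogenous controls; DMSO served as negative control and baseline.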

[13] = read-out: X-box binding protein 1 (XBP1), XBP1 (gene 7494); assay: LTEA_HepaRG_XBP1: Life Technologies and Expression Analysis (LTEA) Assay for X-box binding protein 1 (XBP1) using HepaRG (AID 2283540); conditions: mRNA level, 48 h; actives raise or lower the signal
How it was run: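 Eight concentrations (half-log, highest 100 uM, 0.5% DMSO) tested in duplicate on HepaRG cells over 48 h in serum-free induction medium; qRT-PCR of XBP1 normalised to ACTB, GAPDH, POLR2A.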

[14] = LTEA_HepaRG_LDH_cytotoxicity: Cytotoxicity Assessment in the Life Technologies and Expression Analysis (LTEA) Assay (AID 2283563; active means hit-call score of the fitted dose curve at least 0.9, where 1 is the maximum;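 on AC50: LDH activity released into spent culture medium as a marker of cell death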)
How it was run: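 Spent-medium LDH after 48 h chemical exposure of HepaRG cells in serum-free induction medium; eight concentrations, half-log dilutions from 100 uM, duplicate wells, fitted upward relative to 0.5% DMSO.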

[15] = ATG_XTT_Cytotoxicity: Cytotoxicity Assessment in the Attagene TRANS-FACTORIAL HepG2 Assay (AID 2283584; active means hit-call score of the fitted dose curve at least 0.9, where 1 is the maximum;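 on AC50: XTT signal for cell number as viability in transfected HepG2 cells; cells exposed to compound for 24 h before reading; active means loss of viability signal versus DMSO baseline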)
How it was run: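 24 h chemical exposure of reporter-transfected HepG2; XTT signal loss vs DMSO indicates cytotoxicity.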

[16] = TOX21_p53_BLA_p2_viability: Viability Assessment in the Tox21 HCT-116 p53 Agonism Beta-lactamase Assay, Phase 2 (AID 2283591; active means hit-call score of the fitted dose curve at least 0.9, where 1 is the maximum;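 further: compound exposure lasted 16 h at 37 °C; actives lower the ATP signal meaning cytotoxicity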)
How it was run: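 HCT116 p53-bla cells, 4000/well, dosed after 5 h plating (217-fold dilution of DMSO stocks) and incubated 16 h at 37C. Viability taken as cellular ATP by CellTiter-Glo luminescence after 30 min RT; signal loss marks cytotoxicity.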

[17] = target: Cellular tumor antigen p53 (Homo sapiens) (UniProt P04637); assay: TOX21_p53_BLA_p2_ratio: Tox21 HCT-116 p53 Agonism Beta-lactamase Assay, Ratio, Phase 2 (AID 2283592; active means hit-call score of the fitted dose curve at least 0.9, where 1 is the maximum)
How it was run: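 DMSO-normalized, positive-direction endpoint derived from the 460 nm/530 nm FRET ratio in HCT116 p53 beta-lactamase reporter cells exposed 16 h at 37C and loaded with CCF4-AM for 2 h.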

[18] = read-out: NAD(P)H dehydrogenase [quinone] 1 (NQO1), NQO1 (gene 1728); assay: LTEA_HepaRG_NQO1: Life Technologies and Expression Analysis (LTEA) Assay for NAD(P)H dehydrogenase [quinone] 1 (NQO1) using HepaRG (AID 2283526); conditions: mRNA level, 48 h; actives raise or lower the signal
How it was run: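 Transcript induction or suppression is quantified by qRT-PCR in human HepaRG liver cells dosed for 48 hours. Eight half-log concentrations topping at 100 uM are used, with 0.5% DMSO as vehicle and baseline.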

[19] = read-out: sulfotransferase 2A1 (SULT2A1), SULT2A1 (gene 6822); assay: LTEA_HepaRG_SULT2A1: Life Technologies and Expression Analysis (LTEA) Assay for sulfotransferase 2A1 (SULT2A1) using HepaRG (AID 2283531); conditions: mRNA level, 48 h; actives raise or lower the signal
How it was run: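 Gene-expression endpoint in a human liver cell line: SULT2A1 mRNA change after 48 h chemical treatment, curves fitted in both directions relative to 0.5% DMSO vehicle. Concentrations spanned eight half-log steps from 100 uM.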

[20] = read-out: TIMP1, TIMP1 (gene 7076); assay: LTEA_HepaRG_TIMP1: Life Technologies and Expression Analysis (LTEA) Assay for TIMP1 using HepaRG (AID 2283534); conditions: mRNA level, 48 h; actives raise or lower the signal
How it was run: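 TIMP1 induction or repression in HepaRG cells after 48 h chemical exposure (eight concentrations, highest 100 uM), assessed by normalized qRT-PCR with bidirectional fitting to DMSO controls.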

Measured: AC50

Cellular tumor antigen p53 (Homo sapiens), sequence (P04637 whole entry, looked up): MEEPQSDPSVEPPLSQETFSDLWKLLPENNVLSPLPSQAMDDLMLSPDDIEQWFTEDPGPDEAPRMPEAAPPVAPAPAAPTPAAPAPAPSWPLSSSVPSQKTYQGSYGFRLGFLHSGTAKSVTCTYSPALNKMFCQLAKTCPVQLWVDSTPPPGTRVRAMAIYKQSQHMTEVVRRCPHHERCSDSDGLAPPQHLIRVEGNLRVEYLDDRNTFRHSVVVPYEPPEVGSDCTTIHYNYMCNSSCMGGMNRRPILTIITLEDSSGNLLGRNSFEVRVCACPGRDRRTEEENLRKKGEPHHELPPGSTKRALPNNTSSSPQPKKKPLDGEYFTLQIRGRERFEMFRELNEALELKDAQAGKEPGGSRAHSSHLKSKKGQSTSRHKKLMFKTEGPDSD
Nuclear factor erythroid 2-related factor 2 (Homo sapiens), sequence (Q16236 whole entry, looked up): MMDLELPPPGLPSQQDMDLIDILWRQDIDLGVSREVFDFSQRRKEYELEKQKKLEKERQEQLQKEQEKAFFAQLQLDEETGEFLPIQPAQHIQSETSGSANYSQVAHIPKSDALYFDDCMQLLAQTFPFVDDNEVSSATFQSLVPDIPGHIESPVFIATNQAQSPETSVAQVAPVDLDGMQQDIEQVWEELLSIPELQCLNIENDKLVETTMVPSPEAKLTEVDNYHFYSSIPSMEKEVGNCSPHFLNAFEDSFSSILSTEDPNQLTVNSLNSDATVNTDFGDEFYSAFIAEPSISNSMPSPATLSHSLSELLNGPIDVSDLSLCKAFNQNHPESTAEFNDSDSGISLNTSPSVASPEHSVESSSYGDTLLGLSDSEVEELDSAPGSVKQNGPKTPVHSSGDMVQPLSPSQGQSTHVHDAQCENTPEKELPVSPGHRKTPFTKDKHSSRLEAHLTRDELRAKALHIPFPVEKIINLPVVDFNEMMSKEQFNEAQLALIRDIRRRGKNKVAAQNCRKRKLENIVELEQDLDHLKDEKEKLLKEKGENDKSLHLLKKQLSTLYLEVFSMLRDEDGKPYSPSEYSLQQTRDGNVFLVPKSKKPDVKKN
Signal transducer and activator of transcription 3 (Homo sapiens), sequence (P40763 whole entry, looked up): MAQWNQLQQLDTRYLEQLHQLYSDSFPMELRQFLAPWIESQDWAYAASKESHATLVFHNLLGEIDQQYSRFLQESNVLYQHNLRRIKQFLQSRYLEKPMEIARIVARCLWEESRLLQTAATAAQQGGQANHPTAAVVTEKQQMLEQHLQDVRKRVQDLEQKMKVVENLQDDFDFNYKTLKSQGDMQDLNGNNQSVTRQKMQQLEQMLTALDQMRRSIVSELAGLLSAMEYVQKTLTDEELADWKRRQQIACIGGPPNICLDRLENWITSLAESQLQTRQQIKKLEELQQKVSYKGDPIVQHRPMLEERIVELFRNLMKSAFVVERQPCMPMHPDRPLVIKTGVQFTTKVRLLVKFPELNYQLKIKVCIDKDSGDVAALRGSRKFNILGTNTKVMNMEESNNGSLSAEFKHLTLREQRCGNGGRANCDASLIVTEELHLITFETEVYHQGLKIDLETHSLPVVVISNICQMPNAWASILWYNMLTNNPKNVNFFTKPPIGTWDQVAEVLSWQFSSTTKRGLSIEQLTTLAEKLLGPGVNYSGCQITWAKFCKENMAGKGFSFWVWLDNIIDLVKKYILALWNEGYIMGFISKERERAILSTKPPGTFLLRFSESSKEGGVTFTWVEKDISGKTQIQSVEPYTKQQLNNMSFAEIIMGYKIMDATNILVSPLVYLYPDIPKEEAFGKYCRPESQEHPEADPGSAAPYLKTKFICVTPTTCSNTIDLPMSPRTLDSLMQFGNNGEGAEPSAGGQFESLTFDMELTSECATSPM

CC(C)=CCC/C(C)=C\CO
not listed: [18] | [19] | [20]
inactive: all other assays above

COc1cccc(-c2ccc(/C=C\CN3CCCCCC3)cc2Cl)c1
active: [1] 74.1 µM | [2] 65.7 µM | [5] 74.6 µM | [19] 83.2 µM | [6] 74.4 µM | [7] 87.3 µM | [11] 83.4 µM | [12] 80.4 µM | [14] 68.8 µM | [16] 57.8 µM | [17] 70.5 µM
inactive: [18] | [3] | [8] | [10] | [13]

COc1ccc2sc(C(=O)Nc3nnn[nH]3)c(OC(C)C)c2c1
active: [1] 32.5 µM | [2] 27.6 µM | [5] 81.7 µM | [6] 34 µM | [8] 39 µM | [10] 38.9 µM | [11] 12.9 µM | [12] 50 µM | [16] 13.2 µM
inactive: [18] | [3] | [7] | [20] | [13] | [14] | [17]

O=C(O)CCN(C1(C(=O)NO)CCCC1)S(=O)(=O)c1ccc(Oc2ccc(F)cc2)cc1
not listed: [4] | [15] | [16] | [20]
inactive: all other assays above

O=C(CCCCCCCCc1cccnc1)N1CCC(C=C(c2ccccc2)c2ccccc2)CC1
active: [1] 89.4 µM | [18] 80 µM | [2] 24.9 µM | [5] 50 µM | [19] 30.6 µM | [6] 27 µM | [8] 79.2 µM | [9] 18.8 µM | [10] 22.9 µM | [11] 32.9 µM | [12] 33.6 µM | [13] 30.9 µM | [14] 36.8 µM | [15] 33.8 µM | [16] 10 µM
inactive: [3] | [7] | [17]

On1ccccc1=S
not listed: [4] | [16] | [19]
inactive: all other assays above

O=C(O)c1cccc(N(Cc2cccnc2)c2ccc(OC(F)F)c(OC(F)F)c2)c1
active: [1] 50 µM | [11] 25 µM
not listed: [4] | [8] | [20]
inactive: all other assays above

CNS(=O)(=O)c1cc(C(=O)N2CCC(CCN3C4CCC3CC(n3c(C)nc5ccccc53)C4)(c3cccc(F)c3)CC2)c(Cl)cc1F (stereo not drawn)
active: [1] 28.9 µM | [3] 17.3 µM | [5] 13.1 µM | [7] 19.4 µM | [11] 9.92 µM | [12] 50 µM | [14] 32.2 µM | [16] 26.9 µM
not listed: [4] | [9] | [15] | [19]
inactive: all other assays above
